# This is part of a sample that, as a whole, favours compounds with a hit. Of some 83,000 tested, about 20% had one in any assay.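 96-well plates, one dose, 48 hours. Percent growth reported; active if below 10.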 Calls of active or inactive are those of the source.
# Tested on: HOP-62 NSCLC
# Assay: NCI-60 one-dose screen, 48 h (100 = growth as untreated, 0 = no growth, -100 = all killed)
# Details: 10 µM unless noted
# Method: Growth inhibition of the HOP-62 human Non-Small Cell Lung tumor cell line is measured as a screen for anti-cancer activity. Cells are grown in 96 well plates and exposed to the test compound for 48 hours. Compounds are tested at a single concentration, which is 10^-5 M for most compounds. The reported endpoint is percent growth (GI% or GIPRCNT), where numbers from 0 - 100% represent growth inhibition, and numbers from -100% - 0 represent cell death. For example, a value of 40 represents 60% growth inhibition. A value of 0 means no net growth occurred over the course of the experiment. A value of -40 indicates 40% of cells at the beginning of the experiment died by the end of the experiment. A value of -100 means all cells are dead at the end of the experiment.
# NCI-60 Human Tumor Cell Lines Screen was performed using the standard one-dose NCI protocol, which is described in more detail at https://dtp.cancer.gov/discovery_development/nci-60/default.htm.
# Compounds with GIPRCNT values below 10 were considered active. Activity score was based on GIPRCNT using the following formula: […]
# Score is 0 for GIPRCNT values of 100 or above, 50 for GIPRCNT values of 0, and 100 for GIPRCNT values of -100.
row,Structure (SMILES),growth
1,N#Cc1c(-c2ccc(Cl)cc2)nc2c(-c3ccccc3)c(Nc3ccccc3)nn2c1N,57.5% (inactive)
2,CCOC(=O)c1c(Nc2ccccc2)nn2c(N)c(C#N)c(-c3ccccc3)nc12,97.7% (inactive)
3,N#Cc1nc(-c2ccccc2)oc1N1CC[C@@H](CO)C1,102% (inactive)
4,C[C@@H]1CN(c2ccc3ncc(C#Cc4cncc(C(=O)Nc5ccc(CN6CCN(C)CC6)c(C(F)(F)F)c5)c4)n3n2)C[C@H](C)O1,-30.1% (active)
5,COc1cc(/C=C/C(=O)c2ccccc2)ccc1Oc1nc(NCCO)nc(N2CCOCC2)n1,90.1% (inactive)
6,c1ccc(CNc2ncnc3ccc(-c4cnc5[nH]ncc5c4)cc23)cc1,60.7% (inactive)
7,Nc1ncc(-c2ccc3ncnc(N4CCc5cc(F)c(Cl)cc54)c3c2)cc1CO,9.91% (active)
8,COc1cc2cc(Oc3ccc(NC(=O)c4cccc(C(F)(F)F)c4)cc3)c(C)nc2cc1OCCN1CCCCC1,98.1% (inactive)
9,O=C(CCN1C(=O)/C(=C/c2ccccc2)SC1=S)N1CCOCC1,114% (inactive)
10,CN1C(=O)N(c2ccccc2)C2N=C(N/N=C/c3ccccc3)SC21 (stereo not given),39% (inactive)
11,CCN1C(=S)N(c2ccccc2)C2NC(=O)N(/N=C/C=C/c3ccccc3OC)C21 (stereo not given),80.6% (inactive)
12,CCN1C(=S)N(CC)C2C1N=C(SC)N2/N=C/C=C/c1ccccc1[N+](=O)[O-] (stereo not given),99.7% (inactive)
13,O=C(c1ccc(O)cc1)C1[C@H](c2ccc(Cl)cc2)[C@@H](c2ccccc2)NC12C(=O)Nc1ccc(Cl)cc12 (stereo not given in full),64.6% (inactive)
14,COc1ccccc1/C=C/C=N/NC1=NC2C(S1)N(C)C(=O)N2C (stereo not given),35.6% (inactive)
15,OC1CCN(CCCOc2c3ccccc3nc3c2oc2ccc(Cl)cc23)CC1,27% (inactive)
16,CCOC(=O)c1c(Nc2ccccc2)nn2c(N)c(C#N)c(-c3ccc(Cl)cc3)nc12,53.9% (inactive)
17,CN(C)CCCOc1c2ccc(Cl)cc2nc2c1oc1ccc(Cl)cc12,32.8% (inactive)
18,Cc1ccc(-c2nc(C(Cl)Cl)nc3cc(-c4ccccc4)nn23)cc1,-16.7% (active)
19,O=C1NC(=C(Cl)Cl)/C(=N/S(=O)(=O)N2CCCCC2CC2(C(F)(F)F)N=N2)N1 (stereo not given),96% (inactive)
20,Cn1cc(-c2cc(N)n3nc(-c4cn(C)c5ccc(Cl)cc45)cc3n2)c2cc(Cl)ccc21,102% (inactive)

row,Structure (SMILES),growth
1,O=C(N/N=C/c1ccc(Br)s1)c1[nH]c2ccc(Br)cc2c1-c1ccccc1,46.5% (inactive)
2,COc1ccc(-c2cc(C(=O)N=Nc3c(O)[nH]c4ccccc34)c3ccccc3n2)cc1OC,93.2% (inactive)
3,O=C(N/N=C/c1ccc(Cl)s1)c1[nH]c2ccc(Br)cc2c1-c1ccccc1,30.2% (inactive)
4,O=C(CSc1nnc(-c2ccc3nc(-c4ccc(Cl)cc4)[nH]c3c2)o1)Nc1ccc(C(=O)/C=C/c2ccc(Cl)cc2)cc1,97.9% (inactive)
5,CCOC(=O)c1c(Nc2ccccc2)nn2c(-c3ccco3)c(C#N)cnc12,95.6% (inactive)
6,CN(C)CCCNc1c2ccc(Cl)cc2nc2c1oc1ccccc12,46.9% (inactive)
7,CNC(=O)c1cc(-c2ccc(NC(=O)Nc3ccc(N4CCOCC4)c(C(F)(F)F)c3)cc2)nc2cccnc12,80.6% (inactive)
8,COc1ccc(-c2nc3ccc(-c4nnc(SCC(=O)Nc5ccc(C(=O)/C=C/c6ccccc6)cc5)o4)cc3[nH]2)cc1OC,101% (inactive)
9,O=C(CN1C(=O)/C(=C/c2ccccc2)SC1=S)N1CCOCC1,97% (inactive)
10,CCCC(=O)NC(c1ccc(N(CC)CC)cc1)c1cc(C)c2cccnc2c1O (stereo not given),17.4% (inactive)
11,COc1ccc(Cc2nn(CC(=O)N/N=C/c3ccc(Cl)cc3)c(=O)c3c(C)noc23)cc1,70.4% (inactive)
12,Clc1ccc2c(NCCCN3CCOCC3)c3oc4ccc(Cl)cc4c3nc2c1,67.2% (inactive)
13,O=C(N/N=C/c1ccco1)c1[nH]c2ccc(Br)cc2c1-c1ccccc1,35.4% (inactive)
14,Nc1cc(-c2c[nH]c3ccc(Cl)cc23)nc2cc(-c3c[nH]c4ccc(Cl)cc34)nn12,85.7% (inactive)
15,Cc1sc2nc(NCc3ccccc3Cl)[nH]c(=O)c2c1C,93.4% (inactive)
16,Nc1c(C(=O)c2ccc(Br)cc2)oc2nc(-c3cnccn3)cc(-c3cccs3)c12,94% (inactive)
17,CCN(CC)c1ccc(C=O)c(OCc2cn(CC(=O)Nc3ccc(Cl)cc3)nn2)c1,89.9% (inactive)
18,Cc1cccc2sc(/N=C(\N)C(Cl)(Cl)Cl)nc12,81.5% (inactive)
19,NS(=O)(=O)c1cccc(Nc2nc(SCC(=O)c3ccc(Br)cc3)nc3ccccc23)c1,59.5% (inactive)
20,CCCSc1nc(Nc2ccc(/C(C)=N\NC(N)=S)cc2)c(C#N)c(-c2ccc(OC)cc2)n1,31.6% (inactive)

# Reference: PubChem BioAssay (NCI)
